Source: PubChem BioAssay

assay: RPL19A-GFP modulators, yeast TOR pathway, confirmation, cell-based, S. cerevisiae, flow cytometry, cherry picks, mother/daughter gates (AID 2270); settings: S. cerevisiae RPL19A-GFP strain, 3 h, measured here: mother cell gate, at 10 µM, stronger effect = lower value, 100 = same GFP as DMSO wells

Compound	GFP response vs DMSO
CCOC(=O)c1ccc(NC(=O)CCc2nc(-c3ccc(C)cc3)no2)cc1	100%
Cc1cccc(N2C(=O)C(Cl)=C(Nc3c(C)n(C)n(-c4ccccc4)c3=O)C2=O)c1C	103%
Cc1noc2ncnc(Sc3ccc(Cl)cc3)c12	97.2%
CCN(CC)c1ccc(/C=C/c2cccc[n+]2C)c(OC)c1	105%
CC1=NOC(=O)/C1=C\c1ccc(-c2cc(Cl)ccc2Cl)o1	91.6%
CCCN(c1ccccc1F)S(=O)(=O)c1cc(-c2cc(C)no2)ccc1OC	96.1%
COc1ccccc1-c1noc(CCC(=O)Nc2cccc(C)c2)n1	100%
O=C(c1ccc([N+](=O)[O-])o1)N1CCN(c2nc3ccc(F)cc3s2)CC1	98.4%
COc1ccc(Br)cc1/C=C/C(=O)c1ccc(NC(C)=O)cc1	97.7%
CCOc1ccc(/C=C/C(=O)c2c(O)cc(C)oc2=O)cc1	94.6%
CN1CCN(C(c2ccc(C(F)(F)F)cc2)c2ccc3cccnc3c2O)CC1 (stereo not given)	86.7%
O=C(NNC(=S)NC(=O)C12CC3CC(CC(C3)C1)C2)c1ccncc1	106%
Cc1ccccc1NC(=O)c1ccccc1	96.9%
Cc1cc(C(=O)Nc2nc(-c3ccccn3)cs2)ccc1[N+](=O)[O-]	97.2%
N/C(=N\OC(=O)c1cccc(Br)c1)c1ccccc1	93.6%
O=C(Nc1nccs1)C(c1ccccc1)N1CCCCC1 (stereo not given)	104%
C=CCNC(=S)N/N=C(\C)c1cccc(OC)c1	101%
O=[N+]([O-])c1cc(CN2CCN(c3cccc(C(F)(F)F)c3)CC2)c2cccnc2c1O	104%
COc1ccccc1/C=C/C=N/NC(=O)c1cccs1	97.5%
O=C(Oc1ccnc2cc(Cl)ccc12)N1CCCCCC1	95%

Compound	GFP response vs DMSO
O=C(c1ccc([N+](=O)[O-])o1)N1CCN(c2nc3c(F)cc(F)cc3s2)CC1	67.5%
Cc1nn(Cc2ccccc2Cl)c(C)c1C(=O)NCc1ccco1	98.8%
N#C/C(=C\c1ccccn1)c1nc2ccccc2s1	172%
Cc1ccc(NC(=O)c2ccc([N+](=O)[O-])o2)cc1C	95.8%
O=C(N/N=C/c1ccc(-c2ccc(Br)cc2)o1)c1ccc2c(c1)OCO2	101%
Cc1n[nH]c(C)c1N1C(=O)c2cccc3cc(Br)cc(c23)C1=O	97%
CC(C)(C)NC(=O)c1ccccc1-c1nc(-c2ccccc2Cl)no1	93.2%
CCn1c(=O)c(C(=O)NCCc2ccccc2)c(O)c2ccccc21	98.8%
O=C(O)Cn1cc(/C=C/[N+](=O)[O-])c2ccccc21	97.2%
O=[N+]([O-])c1cc(C(F)(F)F)ccc1Sc1ccc2ccccc2n1	96.4%
Cc1ccc(NC(=S)c2nc3ccccc3[nH]2)cc1	99.3%
CCOc1ccc(C(C)=O)cc1N1C(=O)C2C3C=CC(O3)C2C1=O (stereo not given)	95.6%
O=C(CSc1nnc(-c2ccccn2)n1Cc1ccccc1)N1CCOCC1	102%
Cc1cc(N2CCOCC2)n2nc(C)c(-c3ccccc3)c2n1	102%
CCN(CC)CCN(C(=O)c1ccc2c(c1)CCCC2)c1nc2cc(OC)c(OC)cc2s1	94.1%
COc1ccc(-c2ccc(CCC(=O)O)o2)cc1	96.1%
COc1ccc(N2C(=O)C(Cl)=C(Nc3c(C)n(C)n(-c4ccccc4)c3=O)C2=O)cc1	101%
Cn1ncc(N2CCN(S(=O)(=O)c3ccc(Br)cc3)CC2)c(Cl)c1=O	98.7%
O=C(CCc1ccccc1)NNC(=S)NC(=O)c1ccccc1	107%
Cc1ccc(C(=O)OCC(=O)Nc2ccccc2Sc2ccccc2)cc1C	99.7%
